High-throughput results from PubChem BioAssay.
NTR1 ag: agonists of human neurotensin receptor NTR1; activation, % at 20 µM; 0.17% of 330,000 active; NTR1-U2OS beta-arrestin-GFP spot imaging, agonist mode; AID 493036;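 active = activation at or above 40% of the spot to cytoplasm intensity ratio, with at least 20 cells analyzed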;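 also: 0% = DMSO without peptide and 100% = 100 nM NTR1 peptide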
A3A deaminase: inhibitors of human APOBEC3A DNA deaminase. P31941. recombinant A3A, FAM/TAMRA ssDNA deamination fluorescence. inhibition, % at 20 µM. 0.41% of 330,000 active;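 active = at least 40% inhibition at 20 µM here, with at most 30% in a related deaminase screen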;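 also: plate controls were A3A with DMSO for no effect and wells lacking A3A enzyme for full effect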
APOBEC3G inh: blocks human APOBEC3G single-stranded DNA deamination. Q9HC16. recombinant A3G, ssDNA deamination FAM/TAMRA fluorescence. inhibition, % at 20 µM. 0.28% of 330,000 active;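 active = inhibition of at least 40% at 20 µM, with no more than 30% in the related APOBEC3A deaminase screen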;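 also: plate controls were DMSO wells with A3G for no effect and wells lacking A3G enzyme for full effect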
AHR act: human AHR activation; activation, % at 5 µM; P35869; 2.5% of 320,000 active; AHR-responsive luciferase reporter cells, luminescence; in the data active = activation above about 47%;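 also: 0% = vehicle wells and 100% = reference agonist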
Target sequence (P35869 whole entry, looked up): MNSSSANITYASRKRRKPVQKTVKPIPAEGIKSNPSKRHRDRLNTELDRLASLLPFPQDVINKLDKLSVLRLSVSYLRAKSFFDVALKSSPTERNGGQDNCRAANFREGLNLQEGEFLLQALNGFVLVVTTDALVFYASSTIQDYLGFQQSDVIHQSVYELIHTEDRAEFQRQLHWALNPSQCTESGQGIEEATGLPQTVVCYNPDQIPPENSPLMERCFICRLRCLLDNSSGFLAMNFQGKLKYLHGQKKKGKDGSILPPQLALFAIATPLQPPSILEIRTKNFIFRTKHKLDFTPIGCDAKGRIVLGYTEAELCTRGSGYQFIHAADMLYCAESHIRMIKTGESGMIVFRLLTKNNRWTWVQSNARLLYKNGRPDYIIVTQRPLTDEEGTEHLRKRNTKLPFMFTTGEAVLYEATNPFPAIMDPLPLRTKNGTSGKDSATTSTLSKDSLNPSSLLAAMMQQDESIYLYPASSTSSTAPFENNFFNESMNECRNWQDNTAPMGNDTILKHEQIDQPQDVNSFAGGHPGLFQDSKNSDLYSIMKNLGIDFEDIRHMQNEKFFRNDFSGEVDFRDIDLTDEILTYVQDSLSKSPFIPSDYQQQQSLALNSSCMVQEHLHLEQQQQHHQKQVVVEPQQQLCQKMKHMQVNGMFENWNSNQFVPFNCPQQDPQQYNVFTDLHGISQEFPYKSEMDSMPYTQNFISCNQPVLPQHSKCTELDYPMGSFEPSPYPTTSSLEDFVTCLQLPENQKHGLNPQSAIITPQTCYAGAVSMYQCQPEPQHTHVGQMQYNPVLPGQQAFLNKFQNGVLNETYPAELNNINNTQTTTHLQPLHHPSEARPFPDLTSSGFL
APOBEC3A confirm: confirmation of human APOBEC3A DNA deaminase inhibitors | shares compounds with A3A deaminase | recombinant A3A, ssDNA deaminase UDG fluorescence assay | inhibition, % at 20 µM | 63% of 1,400 active | AID 493151;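 active = inhibition reaching a set limit, 80% of the first screen's cutoff, at 20 µM in any replicate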;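 also: plate controls were DMSO wells with A3A for no effect and wells lacking A3A enzyme for full effect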
UDG A3A counter: inhibits UDG, flagging false APOBEC3A inhibitors; UDG counterscreen, FAM/TAMRA uracil oligo fluorescence; shares compounds with A3A deaminase; 1,000 tested, under 10 active; inhibition, % at 20 µM; call rule not given here
Starred values were filed as active, the others as inactive; . = no result given. Most compounds without a hit are left out; they make up all but 3.2% or so of the library.

SMILES	NTR1 ag	A3A deaminase	APOBEC3G inh	AHR act	APOBEC3A confirm	UDG A3A counter
Cc1occc1C(=O)N=Nc1c(O)[nH]c2ccc(Br)cc12	2	1	0	22	.	.
O=C(N/C(=C\c1cccc([N+](=O)[O-])c1)C(=O)N(CCO)CCO)c1ccco1	-1	1	-2	-1	.	.
CCn1c(C)[n+](CC(O)COCC2CC=CCC2)c2ccccc21 (configuration not stated)	0	66*	29	8	75*	-2
COC(=O)c1cc(Cl)c(NC(=O)/C=C/c2ccc(OC)cc2)cc1OC	2	1	-4	-2	.	.
CC[n+]1cccc(-c2nc3ccccc3s2)c1	4	53*	13	4	64*	-1
O=c1cc(CCl)nc2sc3ccccc3n12	3	63*	26	0	34*	-3
CCN1C(=NCCCCO)N[C@@H](c2cccc(C(F)(F)F)c2)C(C(=O)OC)=C1C	0	50*	6	-1	61*	-2
Cc1cccc(NS(=O)(=O)c2ccc(C(=O)NCCCN3CCCC3=O)cc2)c1C	1	0	-14	-1	.	.
CCCC[n+]1c2ccccc2cc2ccccc21	5	55*	21	14	48*	-2
CCN1CCN(c2ccc(S(=O)(=O)N3CCOCC3)cc2NC(=O)C(C)Oc2ccc(Cl)cc2)CC1 (configuration not stated)	1	56*	11	-1	44*	2
c1cc[n+](CCC[n+]2ccccc2)cc1	-1	71*	26	1	88*	3
Cc1ccc(NC(=O)Nc2ccc3c(c2)C(=O)OC3)cc1Cl	1	-1	-4	-1	.	.
O=C(c1cccc(C(F)(F)F)c1)C1CCCN(C(=O)CCCN2CCCC2=O)C1 (configuration not stated)	0	-1	-5	2	.	.
Cc1ccc[n+](CC(=O)Nc2cc(C(F)(F)F)ccc2N2CCOCC2)c1	0	48*	11	-1	65*	3
COc1cc(SC)ccc1C(=O)N1CCN(S(=O)(=O)/C=C/c2ccccc2)CC1	1	-2	-6	0	.	.
COc1ccc(NC(=O)CN(C)CC(=O)N(C)C2(C#N)CCC(C)CC2)cc1 (configuration not stated)	0	44*	9	3	33*	3
Fc1ccccc1/C=N/n1cnnc1	2	-4	-5	0	.	.
CCCCn1c(N)c(N(CC)C(=O)c2ccc(Cl)c([N+](=O)[O-])c2)c(=O)[nH]c1=O	3	50*	2	4	28	.
COc1cc(C(=O)OCC(=O)NC(=O)NC2CCCCC2)cc(Cl)c1OC	5	7	2	-2	.	.
CCN(CC)S(=O)(=O)c1ccc(OC)c(NC(=O)Cc2cccs2)c1	6	43*	16	0	25	.
CC(C)N=C(NS(=O)(=O)NC(=O)c1ccccc1)c1ccccc1	1	1	-6	5	.	.
Cc1csc2ncc(C(=O)Nc3ccccc3Cl)c(=O)n12	8	4	-5	28	.	.
C=CCN=C1N[C@@H](c2ccccc2)C(C(=O)OC)=C(C)N1CC	-2	66*	23	0	58*	2
O=C(NCCN1CCN(Cc2ccccc2)CC1)c1ccc(CS(=O)(=O)c2ccc(Br)cc2)o1	0	-2	-5	0	.	.
CC1(C)CC(N2CCCC2)=CC(=[N+]2CCCCC2)C1	2	51*	19	3	71*	5
SMILES	NTR1 ag	A3A deaminase	APOBEC3G inh	AHR act	APOBEC3A confirm	UDG A3A counter
N=C(N)Cc1ccccc1Sc1ccccc1	0	42*	1	-2	1	.
O=C(CSc1nccc(=O)[nH]1)NCc1ccco1	0	49*	18	-1	35*	0
CC(=O)N(c1cccc(Cl)c1)c1nc(C)cc(C)c1C#N	1	3	3	9	.	.
CC(=O)Nc1ccc(C(=O)NC2CCSc3ccccc32)cc1 (configuration not stated)	-1	45*	4	6	-1	.
CSCC[C@H](NC(=O)c1cccc(S(=O)(=O)N2CCN(C)CC2)c1)c1nc2ccccc2[nH]1	2	0	-3	1	.	.
O=C(Nc1ccc(F)cc1F)c1csc(-c2cccs2)n1	2	-1	-2	29	.	.
CCCCC(=O)N/N=C(/C)C1=C(C)C(C)(C)OC1=O	0	2	-15	5	.	.
CCOC(=O)COc1ccc(Br)cc1/C=C1\SC(N)=NC1=O	2	53*	6	0	50*	-5
COc1ccccc1NC(=O)CSc1nncs1	5	-3	-6	9	.	.
O=c1/c(=C/c2ccc(O)cc2)sc2nc3cc(Br)cnc3n12	2	6	11	1	.	.
CCNc1ccc(S(=O)(=O)N(C)C)cc1[N+](=O)[O-]	1	67*	21	0	54*	.
CC1(c2nnc(-c3cccc(Cl)c3)o2)CC(c2ccccc2F)=NO1 (configuration not stated)	-2	3	0	2	.	.
COc1ccccc1C(O)Cc1nc2ccccc2n1C (configuration not stated)	-1	-4	-6	2	.	.
CCCC(C(=O)NC1=NCCS1)c1ccccc1 (configuration not stated)	1	4	-2	-2	.	.
COc1ccccc1Oc1ccc(S(=O)(=O)N2CCCCC2)cc1NC(=O)CCNC(C)=O	1	58*	26	7	2	.
Cc1ccc(S(=O)(=O)N(CC(=O)Nc2ccc(C(N)=O)cc2)C(=O)N2CCN(C)CC2)cc1	1	0	-6	-1	.	.
C[N+]1(C2CCC3CCC2C3O)CCCC1 (configuration not stated)	0	41*	26	-1	67*	6
CCOC(=O)c1ccc2c(c1)n(CCO)c(C)[n+]2CC	1	43*	21	0	82*	7
COc1cc2ccccc2cc1C(=O)NC(=S)Nc1cccc(C(=O)O)c1	0	0	1	-1	.	.
Cc1ccc(S(=O)(=O)Nc2cc(-c3ccccc3)nn2C)cc1Cl	1	-2	-3	-3	.	.
CCc1n(CC(O)COC2CCCCC2)c2ccccc2[n+]1C (configuration not stated)	2	67*	20	2	71*	-2
C/C(=N/NC(=O)c1ccc(O)cc1)c1cccc([N+](=O)[O-])c1	1	-5	-8	2	.	.
C[N+]12CCCCC1[C@@H](CO)CCC2 (some centres not stated)	0	56*	22	3	71*	2
